Assay results published in PubChem BioAssay AID504333 (National Center for Advancing Translational Sciences (NCATS), 2011).
Where “and” joins values, the source holds several entries; their conditions need not be identical. Equal entries are not always repeated. Among all 360,000 compounds or so, about 16,000 (4.4%) were called active. Inconclusive results (about 9%) are left out. The full list was thinned out, with actives kept by preference. A number with no mark means an inactive call. The call rests on the fitted dose curve; in most records, active means well fitted inhibition curve with a large enough effect; inconclusive means small, poorly fitted or top-dose-only effect; inactive means no such curve, though single readings can be large or run the other way.

Each compound was assayed against Bromodomain adjacent to zinc finger domain protein 2B (Homo sapiens) (UniProt Q9UIF8) (assay: qHTS Assay for Inhibitors of BAZ2B). Details: AlphaScreen BAZ2B-H3K14Ac peptide displacement; series mostly up to 114 µM; activity change, negative = inhibition: at the top concentration.
Description: BAZ2B (bromodomain adjacent to zinc finger domain, 2B) belongs to a family of ubiquitously expressed bromodomain containing proteins, which biological function has not yet been elucidated. […] The interaction of BAZ2B with ISWI mediated by the BAZ1 motif has recently been described. […] The protocol is based on the AlphaScreen (PerkinElmer) displacement assay developed by NCGC [5], but uses the peptide ligand Biot-H3K14Ac, a high affinity binding partner for BAZ2B, in an AlphaScreen format. Although AlphaScreen has significant advantages with its utility in a variety of epigenetic target assays, the primary screening data provided in this deposition should be used with caution due to the prevalence of screening artifacts. The top compound concentration tested was 110uM in this assay, which increases number of actives and potential artifacts. An AlphaScreen counterscreen is highly recommended to be run against any putative actives to eliminate non-specific artifacts. Alternatively, one can use other AlphaScreen assays in PubChem to filter out promiscuous hits. Eberharter, A. et al. ACF1 improves the effectiveness of nucleosome mobilization by ISWI through PHD-histone contacts. The EMBO journal 23, 4029-4039. 2004. PMID: 15457208 [2] Jones, M.H. et al. A novel family of bromodomain genes. Genomics 63, 40-45. 2000. PMID: 10662543 [3] Yasgar, et al. Compound Management for Quantitative High-Throughput Screening. JALA. 2008 Apr;13(2):79-89. PMID: 18496600 [4] Inglese, et al. Quantitative high-throughput screening: a titration-based approach that efficiently identifies biological activities in large chemical libraries. Proc Natl Acad Sci. 1;103(31):11473-8. 2006. PMID: 16864780 [5] Quinn et al. A chemiluminescence-based method for identification of histone lysine methyltransferase inhibitors. Mol Biosyst 6(5): 782-8. 2010. PMID: 20567762 [6] Baell,Holloway. New substructure filters for removal of pan assay interference compounds (PAINS) from screening libraries and for their exclusion in bioassays. J Med Chem. 53(7):2719-40. 2010. PMID: 20131845 NIH Molecular Libraries Probe Production Network [MLPCN] NIH Chemical Genomics Center [NCGC] Structural Genomics Consortium (SGC) NIH Grant: 5U54 MH084681-02
To each well of a 1,536w plate, 2ul of BAZ2B protein (final 50nM) and 1ul biotinylated histone peptide acetylated at Lys14 [b-H3(5-23)K14Ac] (final 50nM) were added in 1x PBS buffer, pH 7.4, containing 0.01% Tween-20, using a nanoliter dispenser. Formation of a protein-peptide complex proceeded at room temperature for 30 min. A Kalypsys pin-tool was employed to transfer 23 nL of library compound solution in DMSO to each well. Following a 30 min incubation of the protein-peptide complex with compounds at room temperature, a mixture of 40 ug/mL each streptavidin-coated donor and nickel chelate acceptor AlphaScreen beads (final 10 ug/mL) were added in a 1ul dispense for a final volume of 4ul. A brief centrifugation followed (1000rpm, 1 min) and were then incubated protected from the light for 20 min at room temperature. Plates were read on an EnVision multilabel plate reader using the 1,536 plate HTS AlphaScreen aperture (excitation time 80 ms, measurement time 240 ms).
Further: nearly all actives have a fitted effect of over 60% in size.
On the % scale 0 is the no-effect control and ±100 the full control effect; potency means the concentration at half of the fitted maximal effect.

Chain of Bromodomain adjacent to zinc finger domain protein 2B (Homo sapiens) (Q9UIF8 whole entry, looked up, the tested form may be a part): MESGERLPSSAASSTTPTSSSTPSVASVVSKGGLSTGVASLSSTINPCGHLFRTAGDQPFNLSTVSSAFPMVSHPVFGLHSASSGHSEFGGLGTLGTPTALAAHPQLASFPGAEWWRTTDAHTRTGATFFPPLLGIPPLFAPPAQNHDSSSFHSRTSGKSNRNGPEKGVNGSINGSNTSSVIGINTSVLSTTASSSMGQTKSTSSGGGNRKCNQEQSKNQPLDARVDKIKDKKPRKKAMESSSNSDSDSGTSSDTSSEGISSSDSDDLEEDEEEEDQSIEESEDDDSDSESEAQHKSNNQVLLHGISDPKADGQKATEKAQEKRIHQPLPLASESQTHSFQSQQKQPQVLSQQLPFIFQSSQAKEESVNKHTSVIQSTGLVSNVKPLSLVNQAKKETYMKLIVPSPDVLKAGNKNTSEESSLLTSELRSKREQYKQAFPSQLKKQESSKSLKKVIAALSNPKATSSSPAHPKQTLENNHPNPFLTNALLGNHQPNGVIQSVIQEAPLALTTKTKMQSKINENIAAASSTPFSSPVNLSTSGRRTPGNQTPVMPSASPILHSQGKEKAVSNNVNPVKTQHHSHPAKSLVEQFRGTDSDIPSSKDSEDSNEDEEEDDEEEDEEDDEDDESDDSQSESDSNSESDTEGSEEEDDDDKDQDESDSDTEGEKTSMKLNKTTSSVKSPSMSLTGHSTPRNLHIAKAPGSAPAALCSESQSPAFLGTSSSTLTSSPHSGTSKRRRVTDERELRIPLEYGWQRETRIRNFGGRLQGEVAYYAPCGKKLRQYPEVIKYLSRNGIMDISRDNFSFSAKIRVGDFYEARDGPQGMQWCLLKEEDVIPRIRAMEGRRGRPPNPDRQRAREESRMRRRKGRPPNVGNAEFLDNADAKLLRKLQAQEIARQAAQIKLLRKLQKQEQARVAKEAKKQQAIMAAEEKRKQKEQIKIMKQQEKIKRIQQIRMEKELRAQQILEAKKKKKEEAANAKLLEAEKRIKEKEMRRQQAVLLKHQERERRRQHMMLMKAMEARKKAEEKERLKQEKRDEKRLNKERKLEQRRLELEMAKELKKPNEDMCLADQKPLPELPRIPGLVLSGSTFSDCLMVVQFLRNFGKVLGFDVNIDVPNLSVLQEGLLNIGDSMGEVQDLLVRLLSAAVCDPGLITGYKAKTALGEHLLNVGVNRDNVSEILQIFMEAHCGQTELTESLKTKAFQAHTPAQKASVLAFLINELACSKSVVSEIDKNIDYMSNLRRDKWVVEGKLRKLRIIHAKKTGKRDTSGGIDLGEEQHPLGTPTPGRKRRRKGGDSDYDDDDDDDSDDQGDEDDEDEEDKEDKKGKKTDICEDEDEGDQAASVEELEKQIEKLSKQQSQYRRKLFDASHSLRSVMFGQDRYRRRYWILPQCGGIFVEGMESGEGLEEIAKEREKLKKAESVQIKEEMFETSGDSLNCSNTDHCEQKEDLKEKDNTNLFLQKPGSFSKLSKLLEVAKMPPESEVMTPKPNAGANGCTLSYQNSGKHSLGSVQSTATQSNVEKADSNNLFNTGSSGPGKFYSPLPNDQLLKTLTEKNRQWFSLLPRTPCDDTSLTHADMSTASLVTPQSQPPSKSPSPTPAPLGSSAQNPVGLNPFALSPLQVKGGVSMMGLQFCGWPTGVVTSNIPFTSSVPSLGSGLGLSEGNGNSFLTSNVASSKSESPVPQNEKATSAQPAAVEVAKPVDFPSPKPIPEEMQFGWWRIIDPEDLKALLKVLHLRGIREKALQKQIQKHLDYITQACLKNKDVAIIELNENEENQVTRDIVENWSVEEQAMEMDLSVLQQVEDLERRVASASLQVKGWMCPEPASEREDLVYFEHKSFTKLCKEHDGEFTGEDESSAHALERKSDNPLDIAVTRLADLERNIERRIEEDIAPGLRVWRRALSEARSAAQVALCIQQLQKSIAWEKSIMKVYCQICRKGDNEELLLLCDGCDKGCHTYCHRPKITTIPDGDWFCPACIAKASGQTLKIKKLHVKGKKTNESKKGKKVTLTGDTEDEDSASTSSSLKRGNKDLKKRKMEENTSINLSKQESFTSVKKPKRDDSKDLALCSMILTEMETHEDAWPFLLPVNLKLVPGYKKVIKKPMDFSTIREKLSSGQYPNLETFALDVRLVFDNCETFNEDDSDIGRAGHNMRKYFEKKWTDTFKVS

Compound	activity change, negative = inhibition [%]	Potency
O=C(N/N=C/c1ccco1)c1ccc(C(=O)N/N=C/c2ccco2)o1	–	56.2 µM (active)
CC1=C(C(=O)N2CCN(c3cccc(C(F)(F)F)c3)CC2)C2(CCCCC2)OC1=O	-9.34	–
CCN(CC)S(=O)(=O)c1ccc2c(c1)N(CC(=O)NCC(C)c1ccccc1)C(=O)CO2 (centres undefined)	-35.7	–
Cc1ccc(Cl)cc1N1CCN(S(=O)(=O)c2cc3[nH]c(=O)c(=O)[nH]c3cc2C)CC1	-20.7	–
CCOc1ccc(CNC(=O)c2ccc3c(c2)nnn3C2CCCC2)cc1	-2.27	–
COC(=O)c1ccc(/C=N/N2C(C)CCCC2C)cc1 (centres undefined)	–	56.2 µM (active)
CN1C2CCC1CC(NC(=O)c1ccc([N+](=O)[O-])cc1)C2 (centres undefined)	-7.51	–
CSc1ncccc1C(=O)N1CCCC(CCC(=O)NCc2ccccc2F)C1 (centres undefined)	-0.331	–
O=C(Cc1cccs1)Nc1nnc(SCc2ccc(F)cc2)s1	12.2	–
O=C(C1CC1)N1CCN=C1SCc1ccc(Cl)cc1	7.34	–
O=c1[nH]c(=S)[nH]c2[nH]c(=S)[nH]c12	–	28.2 µM (active) and 22.4 µM (active)
COc1ccc(Cl)cc1NC(=O)CCS(=O)(=O)c1ccc(Br)cc1	–	8.91 µM (active)
Cc1ccc(-c2nnc(Nc3ccc(OCC(N)=O)cc3)c3ccccc23)cc1S(=O)(=O)NCC1CCCO1 (centres undefined)	-14.3	–
COc1ccc(C(=O)Nc2onc3c2CCCC3)cc1	-3.98	–
COC(=O)c1ccccc1NC(=O)c1ccc2c(=O)n3c(nc2c1)CCCCC3	0.816	–
COc1ccccc1N1CCN(Cc2cc(OC)c3c(c2)OCO3)CC1	-11	–
CCOc1cccc(C(=O)Nc2nnc(S(=O)(=O)N(C)c3ccc(C)cc3)s2)c1	-2.91	–
COc1ccc(-c2nn3c(=O)cc(CN4CCN(C(=O)c5ccc(OC)c(OC)c5)CC4)nc3s2)cc1	1.38	–
CC1(C(=O)NCCc2c[nH]c3ccccc23)C=CC2(CCCCC2)N1C(=O)c1ccccc1 (centres undefined)	-37.5	–
COc1ccc(-c2csc(NC(=O)COC(=O)c3ccc(Br)o3)n2)cc1	-0.695	–
COc1ccc(OCC(O)CNC(=O)Nc2ccc(Cl)cc2)cc1 (centres undefined)	-5.34	–
CCc1ccc(CNC(=O)C2CCN(c3nn4cc(-c5ccc(F)cc5)nc4s3)CC2)cc1	2.3	–
Cc1cc(OCC(=O)Nc2ncn[nH]2)c(C)c(C)c1Br	0.164	–
CCOc1ccccc1OCCCNCc1ccccc1	–	79.4 µM (active)
COc1ccc(C(=O)C2CCCN(Cc3ccc4nonc4c3)C2)c(C)c1 (centres undefined)	4.01	–

Compound	activity change, negative = inhibition [%]	Potency
CC(=O)NC(Cc1c[nH]c2ccccc12)C(=O)NCCc1ccccc1 (centres undefined)	-4.32	–
CCc1nnc(NC(=O)CSc2nnc(Cc3ccccc3)n2-c2ccc(OC)cc2)s1	8.5	–
Cc1ccc2nc(/C(C#N)=C/c3ccc(-c4ccc(C(=O)OC(C)C)cc4)o3)[nH]c2c1	-14.2	–
Cc1cc(=O)n2[nH]c(-c3sccc3-n3c(C)ccc3C)cc2n1	–	50.1 µM (active)
Cc1nnc(SCC(=O)Nc2ccc(S(=O)(=O)Nc3ccc(Cl)nn3)cc2)s1	–	50.1 µM (active)
CN1CCN(CC(=O)Nc2cccc([N+](=O)[O-])c2)CC1	6.3	–
NS(=O)(=O)c1ccc(CNC(=O)c2cnccn2)cc1	-0.375	–
Cn1nnnc1SCCCNCc1ccc(Cl)cc1	0.215	–
CCCCN(CC)CCCNC(=O)c1nn(C)c2c1CS(=O)(=O)c1ccccc1-2	-1.12	–
Cc1cccc(C(=O)Nc2ccccc2N2CCN(c3ccc(F)cc3)CC2)c1	-8.8	–
CC(C)c1ccc2oc(-c3cc(NC(=O)c4cccs4)ccc3Cl)nc2c1	-2.9	–
COc1ccc(C(c2nnnn2Cc2cccs2)N2CCN(c3ccccc3)CC2)cc1OC (centres undefined)	-35.7	–
CCCCOC(=O)/C(C#N)=C/c1ccc(-c2cccc(C(F)(F)F)c2)o1	-15.6	–
CC(=O)c1c(C)n(S(=O)(=O)c2ccc(Cl)cc2)c2ccc(NS(=O)(=O)c3ccc(Cl)cc3)cc12	-19.7	–
COc1cc(CC(=O)Nc2nc(-c3ccc(F)c(F)c3)cs2)cc(OC)c1OC	-9.28	–
COc1ccc(CCNC(=O)c2c3c(nc4ccccc24)C(=O)N(C2CCCCC2)C3)cc1OC	-11.2	–
C#CCOCCOCCOCCNc1nc(N2CCN(C(=O)CCCCCCCCCCNC(=O)[C@H]([C@@H](C)CC)n3cc(CCCCN=C(N)N)nn3)CC2)nc(N2CCN(C(=O)CCCCCCCCCCNC(=O)[C@H](CO)n3cc(CCCSC)nn3)CC2)n1	–	50.1 µM (active)
C=C(C)C(=O)Nc1cccc(C2=NOC3(C2)C[C@H](C(N)=O)N(C(=O)C(c2ccccc2)c2ccccc2)C3)c1 (some centres undefined)	–	25.1 µM (active)
COc1ccccc1CNC(=O)CCn1c(=O)c2ccccc2n(CC(=O)Nc2ccc(Br)cc2F)c1=O	-9.92	–
CCOc1ccc(C2C(=O)N(C3CCCCC3)CC(=O)N2CCC2=CCCCC2)cc1OC (centres undefined)	-23.7	–
COc1cc2c3c(c1)/C(=C1/SC(=S)NC1=O)C(=O)N3C(C)(C)C=C2C	–	44.7 µM (active)
CCN(CC)c1ccc(/C=N/NC(=O)c2cnccn2)c(O)c1	-7.91	–
CCc1ccccc1N1C(=O)CN(S(=O)(=O)CC)CC1(C)C(=O)NC1CCCCC1 (centres undefined)	4.83	–
CCCCCn1c(=O)[nH]c2cc(C(=O)Nc3ccc(F)cc3)ccc2c1=O	-13.7	–
